# Test results published in PubChem BioAssay (NCATS).
# Inconclusive results are not listed. Entries that show only a call come without a potency. Values without a mark were called inactive. Calls of active or inactive are those of the source. Calls come from the whole dose curve; as a rule, active = well fitted curve in the direction sought with a large enough effect; inconclusive = small, poorly fitted or top-dose-only effect, or another doubt; inactive = no such curve, though single readings can be large; an effect the other way counts as inactive or inconclusive. Where a SMILES comes first, the peptide text is derived from it. Bridges are numbered along the chain shown (N, C = ends). [ ]: non-standard residue; d: D form. NMeY = CN[CH](Cc1ccc(O)cc1)C(=O)O
# What was measured:
# NIH3T3 = test: qHTS assay to identify novel small-molecules to repurpose for Merkel cell carcinoma treatment (AID 1296009); conditions: MCC and control cell lines, CellTiter-Glo viability, 72 h; at 44.8 µM (top of the series) unless noted; note: nearly all actives have a fitted effect of over 60% in size
# Outline: (§1)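 Luminescence from CellTiter-Glo, read 10 min after addition at room temperature, reported viability following a 72 hr, 37 degree celsius treatment with NPC or MIPE compounds in titration; values normalized to plate controls.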
# C33A = test: Primary qHTS to identify gynecologic anti-cancer compounds using libraries of approved drugs and bioactive compounds (AID 1345084); conditions: Gynecologic cancer cell panel viability, ATPlite luminescence, 48 h; series mostly up to 57.5 µM; note: nearly all actives have a fitted effect of over 55% in size
# Outline: (§2)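 Five-point cytotoxicity, 48 h drug exposure at 37 C, 5% CO2, on cells seeded 16 h beforehand. ATP content read by ATPlite luminescence.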
# CAOV3 = test: as above; conditions: Gynecologic cancer cell panel viability, ATPlite luminescence, 48 h; series mostly up to 57.5 µM
# Outline: as §2
# CASKI = test: as above; conditions: Gynecologic cancer cell panel viability, ATPlite luminescence, 48 h; series mostly up to 57.5 µM
# Outline: as §2
# Es-2 = test: as above; conditions: Gynecologic cancer cell panel viability, ATPlite luminescence, 48 h; series mostly up to 57.5 µM
# Outline: as §2
# HeLa = test: as above; conditions: Gynecologic cancer cell panel viability, ATPlite luminescence, 48 h; series mostly up to 57.5 µM
# Outline: as §2
# Hek293T = test: as above; conditions: Gynecologic cancer cell panel viability, ATPlite luminescence, 48 h, control line for the selectivity index; series mostly up to 57.5 µM
# Outline: as §2
# MKL-2 = test: qHTS assay to identify novel small-molecules to repurpose for Merkel cell carcinoma treatment (AID 1296009); conditions: MCC and control cell lines, CellTiter-Glo viability, 72 h; series mostly up to 46 µM; note: nearly all actives have a fitted effect of over 60% in size
# Outline: as §1
# UISO = test: as above; conditions: MCC and control cell lines, CellTiter-Glo viability, 72 h; series mostly up to 46 µM
# Outline: as §1
# WaGa = test: as above; conditions: MCC and control cell lines, CellTiter-Glo viability, 72 h; series mostly up to 46 µM
# Outline: as §1
# Potency is the fitted concentration of half-maximal effect.
structure (smiles),measurement,setting,value
CCC(C)C1NC(=O)C2CCCN2C(=O)C(NC(C)=O)C(C)OC(=O)C(Cc2ccc(OC)cc2)N(C)C(=O)C2CCCN2C(=O)C(C(C)C)NC1=O (stereo not drawn) (Ac-TPIVP[NMeY](Me); ester 1-C; configuration not given here),outcome,NIH3T3,inactive [at 17.4 µM]
same,Potency,C33A,inactive
same,Potency,CAOV3,inactive
same,Potency,CASKI,inactive
same,Potency,Es-2,inactive
same,Potency,HeLa,inactive
same,Potency,Hek293T,inactive
O=C(O)c1c(O)c(-c2ccccc2)nc2ccccc12,Potency,MKL-2,inactive
same,outcome,NIH3T3,inactive
same,Potency,UISO,inactive
same,Potency,WaGa,inactive
same,Potency,C33A,inactive
same,Potency,CAOV3,inactive
same,Potency,CASKI,inactive
same,Potency,Es-2,inactive
same,Potency,HeLa,inactive
same,Potency,Hek293T,inactive
Cc1ccc(N)cc1O,Potency,MKL-2,6.11 µM (active)
same,Potency,UISO,24.3 µM (active)
same,Potency,WaGa,6.11 µM (active)
same,Potency,Es-2,inactive
same,Potency,HeLa,inactive
same,Potency,Hek293T,inactive
COc1ccc(CN2C(=O)C(=O)c3cc(S(=O)(=O)N4CCC[C@H]4COc4cccnc4)ccc32)cc1,outcome,NIH3T3,inactive
same,Potency,C33A,inactive
same,Potency,CAOV3,inactive
same,Potency,CASKI,inactive
same,Potency,Es-2,inactive
same,Potency,HeLa,inactive
same,Potency,Hek293T,inactive
C[C@H](NC(c1cccc2[nH]c(=O)c(=O)[nH]c12)P(=O)(O)O)c1ccc(Br)cc1 (stereo partly drawn),outcome,NIH3T3,inactive
same,Potency,C33A,inactive
same,Potency,CAOV3,inactive
same,Potency,CASKI,inactive
same,Potency,Es-2,inactive
same,Potency,HeLa,inactive
same,Potency,Hek293T,inactive
CCCC(=O)O[C@@H]1[C@@H]2[C@@H](OC(C)=O)[C@]3(C)C(=O)[C@H]4[C@@H](OC(C)=O)C(C)(C)C[C@H]4[C@]3(C)C(=O)[C@@]2(OC(C)=O)C[C@@H]1C,outcome,NIH3T3,inactive [at 17.4 µM]
same,Potency,C33A,inactive
same,Potency,CAOV3,inactive
same,Potency,CASKI,inactive
same,Potency,Es-2,inactive
same,Potency,HeLa,inactive
same,Potency,Hek293T,inactive
CN(C)CC1CCOC1(c1ccccc1)c1ccccc1 (stereo not drawn),outcome,NIH3T3,inactive [at 17.4 µM]
same,Potency,C33A,inactive
same,Potency,CAOV3,inactive
same,Potency,CASKI,inactive
same,Potency,Es-2,inactive
same,Potency,HeLa,inactive
same,Potency,Hek293T,inactive
COc1cc2nc(N3CCC(N4CCCCC4)CC3)nc(NC3CCCCCC3)c2cc1OC,Potency,C33A,25.1 µM (active)
same,Potency,CAOV3,7.08 µM (active)
C/C(=C\CCC(C)CCO)C(=O)OC1(C)CCC2C(C(=O)O)=COC(OC3OC(CO)C(O)C(O)C3O)C21 (stereo not drawn),outcome,NIH3T3,inactive; activator [at 17.4 µM]
same,Potency,C33A,inactive
same,Potency,CAOV3,inactive
same,Potency,CASKI,inactive
same,Potency,Es-2,inactive
same,Potency,HeLa,inactive
same,Potency,Hek293T,inactive
c1cc(OCCCN2CCCCC2)ccc1CN1CCCCC1,outcome,NIH3T3,inactive
same,Potency,C33A,inactive
same,Potency,CAOV3,inactive
same,Potency,CASKI,inactive
same,Potency,Es-2,inactive
same,Potency,HeLa,inactive
same,Potency,Hek293T,inactive
CO/N=C(/C(=O)N[C@@H]1C(=O)N2C(C(=O)O)=C(Cn3ccc(=N)n3CCO)CS[C@H]12)c1csc(N)n1,outcome,NIH3T3,inactive
same,Potency,C33A,inactive
same,Potency,CASKI,inactive
same,Potency,Es-2,inactive
same,Potency,HeLa,inactive
same,Potency,Hek293T,inactive
C=C(C)C1CCC2(C(=O)O[C@@H]3O[C@H](CO[C@@H]4O[C@H](CO)[C@@H](O)[C@H](O)[C@H]4O)[C@@H](O)[C@H](O[C@@H]4O[C@@H](C)[C@H](O)[C@@H](O)[C@H]4O)[C@H]3O)CCC3(C(=O)O)C(CCC4C5(C)CCC(O)C(C)(C)C5CCC43C)C12 (stereo partly drawn),outcome,NIH3T3,inactive [at 9.27 µM]
same,"activity change, negative = cytotoxicity",C33A,-9.37% [at 11.6 µM]
same,"activity change, negative = cytotoxicity",CAOV3,-3.74% [at 11.6 µM]
same,"activity change, negative = cytotoxicity",CASKI,13.9% [at 11.6 µM]
same,"activity change, negative = cytotoxicity",Es-2,1.26% [at 11.6 µM]
same,"activity change, negative = cytotoxicity",HeLa,-0.105% [at 11.6 µM]
same,"activity change, negative = cytotoxicity",Hek293T,-3.68% [at 11.6 µM]
CC1OC(OC2C(C)OC(OC3C(O)C(CO)OC(O[C@H]4CC[C@@]5(C)C(CC[C@]6(C)C5CC=C5C7[C@@H](C)[C@H](C)CC[C@]7(C(=O)O)CC[C@]56C(=O)O)C4(C)C)C3O)C(O)C2O)C(O)C(O)C1O (stereo partly drawn),outcome,NIH3T3,inactive [at 9.27 µM]
same,"activity change, negative = cytotoxicity",C33A,-5.63% [at 11.6 µM]
same,"activity change, negative = cytotoxicity",CAOV3,10.5% [at 11.6 µM]
same,"activity change, negative = cytotoxicity",CASKI,1.59% [at 11.6 µM]
same,"activity change, negative = cytotoxicity",Es-2,1.92% [at 11.6 µM]
same,"activity change, negative = cytotoxicity",HeLa,9.15% [at 11.6 µM]
same,"activity change, negative = cytotoxicity",Hek293T,-7.85% [at 11.6 µM]
O=S(=O)(NCC1CC1)c1ccc(Nc2nccc(N3CCCc4cc(O)ccc43)n2)cc1,Potency,C33A,31.6 µM (active)
CC(O)/C=C/C1(O)C(C)C(O[C@@H]2O[C@H](CO)[C@@H](O)[C@H](O)[C@H]2O)C(O)CC1(C)C (stereo partly drawn),outcome,NIH3T3,inactive [at 17.4 µM]
same,Potency,C33A,inactive
same,Potency,CAOV3,inactive
same,Potency,CASKI,inactive
same,Potency,Es-2,inactive
same,Potency,HeLa,inactive
same,Potency,Hek293T,inactive
Cc1ccc(S(=O)(=O)Cc2nc(-c3ccc(C(=O)NCc4cccnc4)cc3)oc2C)cc1,Potency,C33A,inactive
same,Potency,CAOV3,inactive
C[C@H](CCC(=O)O)[C@H]1CC[C@H]2[C@@H]3C[C@H](O)[C@@H]4C[C@H](O)CC[C@]4(C)[C@H]3CC[C@]12C,outcome,NIH3T3,inactive
same,Potency,C33A,inactive
same,Potency,CASKI,inactive
same,Potency,Es-2,inactive
same,Potency,HeLa,inactive
same,Potency,Hek293T,inactive
CN(C)C/C=C/C(=O)Nc1cc2c(Nc3ccc(F)c(Cl)c3)ncnc2cc1OC1CCOC1 (stereo not drawn),Potency,C33A,20 µM (active)
same,Potency,CAOV3,10 µM (active)
C=CC(C)(C)c1[nH]c2cc3c(cc2c1CC1NC(=O)C2CCCN2C1=O)C=CC(C)(C)O3 (stereo not drawn),outcome,NIH3T3,inactive [at 17.4 µM]
same,Potency,C33A,inactive
same,Potency,CASKI,inactive
same,Potency,Es-2,inactive
same,Potency,HeLa,inactive
same,Potency,Hek293T,inactive
C=C1CCC2C(C)(COC(C)=O)CCCC2(C)C1CCC(C)CC(=O)O (stereo not drawn),outcome,NIH3T3,inactive
same,Potency,C33A,inactive
same,Potency,CAOV3,inactive
same,Potency,CASKI,inactive
same,Potency,Es-2,inactive
same,Potency,HeLa,inactive
same,Potency,Hek293T,inactive
